Experimental data taken from PubChem BioAssay (NCI).
“And” between values parts separate entries of the source, which are not always exact repeats. Equal entries are not always repeated. The panel holds about 83,000 compounds, 20% with a hit somewhere; the sample as a whole holds those more often.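 How to read the values: 0–100, growth inhibition (40 = 60% inhibited); 0, no net growth; -100 to 0, cell death (-40 = 40% of starting cells died; -100 = all dead).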 Unmarked numbers belong to inactive results. The source made the active and inactive calls. How the source made its calls: active means growth percent below 10; inactive means the rest.

Tested on: MDA-MB-468 breast
Assay: NCI-60 one-dose screen, 48 h (100 = growth as untreated, 0 = no growth, -100 = all killed)
Conditions: 10 µM unless noted

Compound	growth
CCCN(CCC)C(=O)c1ccc(C)cc1	96.3%
COC1OC(C(O)C(O)CO)C(O)C(O)C1O (stereo not given)	101%
Cc1[nH]c(C(=O)Nc2ccccc2OCc2cccc(C(=O)NC3CCNC3)c2)c(Cl)c1Cl (stereo not given)	22%
C=CCNc1ccc2c3c(cccc13)C(=O)N(CC=C)C2=O	60.3%
C=C1CC[C@@H]2[C@]3(C)COC(c4ccccc4)O[C@@H]3CC[C@@]2(C)[C@@H]1C/C=C1/C(=O)OC[C@H]1O (stereo not given in full)	91.4%
OC(COc1ccccc1Cl)CN1CCN(c2cccc(Cl)c2)CC1 (stereo not given)	103%
Cc1sc(NC(=O)c2ccc(C(C)(C)C)cc2)c(C(=O)O)c1C	80%
CC1CCCCN1S(=O)(=O)c1ccc(CN=C=S)cc1 (stereo not given)	17.4%
CC(C)c1ccc(Cn2ccc3c4c(N)nc(NC5CC5)nc4ccc32)cc1	-76% (active)
CCCCCCCCCCCCCCCCCCOc1cccc(CCOP(=O)(O)OCC[N+](C)(C)C)c1	94.2%
CCN(CC)c1ccc(/C=C/C2=[N+](C)c3ccccc3C2(C)C)c(C)c1	-9.14% (active)
COc1ccc(-c2cc(=O)c3c(O)cc(O)cc3o2)cc1	121% and 96.2%
CC1(C(N)=O)CCC(C(=O)O)C1(C)C (stereo not given)	99.2%
COc1nc2ccccc2cc1-c1nc2c(cnn2-c2ccc(Br)cc2)c(=O)[nH]1	5.52% (active)
COC(=O)c1c(C)nc(C)c2c1C(=O)C(Br)=C(NCCN1CCOCC1)C2=O	83.4%
CS(=O)(=O)Nc1ccc(Nc2c3ccccc3nc3cc([N+](=O)[O-])ccc23)cc1	-43.3% (active)
CC(C)CC(NC(=O)CN(Cc1ccccc1)S(C)(=O)=O)C(=O)O (stereo not given)	99.6%
C(=C\c1cn(-c2ccccc2)nc1-c1ccccc1)/c1nnc(-c2c[nH]c3ccccc23)o1	87.1%
CCOC(=O)C(=O)Nc1ccc2c(ccn2C(=O)c2cccc(F)c2)c1	89.5%
CC(C)C(/C=C/c1[nH]ncc1-c1cc(Cl)ccc1O)N1CCOCC1 (stereo not given)	84.9%

Compound	growth
COc1ccc(C2[C@@H](Cl)C(=O)N2c2cc(OC)c(OC)c(OC)c2)cc1Cl (stereo not given in full)	2.32% (active)
CC(C)CCC[C@@H](C)[C@H]1CC[C@H]2[C@@H]3CC=C4C[C@@H](C(C(=O)O)C(=O)O)CC[C@]4(C)[C@H]3CC[C@]12C	-32% (active)
C[C@H](Oc1cc(-c2cnn(C3CCNCC3)c2)cnc1N)c1c(Cl)ccc(F)c1Cl	34.9%
CCOC(=O)c1cnc2ccc(Br)cc2c1Nc1cccc(S(=O)(=O)NC)c1	90.8%
COC(=O)C1(NC(=O)CNC(=O)OCc2ccccc2)CCCC1	96.1%
C=C[C@]1(C)C=C2CC[C@@H]3C(C)(C)C(=O)CC[C@@]3(C)[C@@H]2CC1	110%
O=[N+]([O-])C1C(c2ccccc2)C12c1ccccc1-c1ccccc12 (stereo not given)	-26% (active)
Brc1ccc(SSc2ccc(Br)cc2)cc1	87%
CCCCCCCCn1ccc2cc(NC(=O)Cn3cc(CN4CCN(CC)CC4)nn3)ccc21	62.1%
CC[N+]1(CC)CC[N+]2(CCCC(C)CC2)CC1 (stereo not given)	108%
CCOC(=O)c1[nH]c(-c2ccc(Cl)cc2)cc1-c1cccnc1	-1.1% (active)
COc1cc(/C=N/n2cnc3oc(-c4ccccc4)cc3c2=N)cc(CN2CCCC2)c1O	82%
COC(=O)[C@H]1Cc2c([nH]c3ccccc23)[C@H](c2ccc3c(c2)OCO3)N1	102%
Clc1ccc(CSc2nnc(-c3ccc(Cl)cc3)n2-c2ccccc2)cc1	64.8%
COc1ccc(OC)c(NCC(=O)n2nc(/C=C\c3ccc(O)c(OC)c3)cc2/C=C\c2ccc(O)c(OC)c2)c1	12.1%
O=C(O)CNC1=C(Cl)C(=O)c2ccccc2C1=O	109%
CCC1=CC2CN(C1)Cc1c([nH]c3ccccc13)[C@@](C(=O)OC)(c1cc3c(cc1OC)N(C)[C@H]1[C@@](O)(C(=O)OC)[C@H](OC(C)=O)[C@]4(CC)C=CCN5CC[C@]31[C@@H]54)C2 (stereo not given in full)	44.4%
Nc1nc(Br)nc2c1ncn2C1CC(O)C(CO)O1 (stereo not given)	100%
CCCCCCCCCc1ccc(OC(C)=O)cc1	104%
O=C1CCCC2=C1C(c1c[nH]c3ccc(Br)cc13)Cc1cc(Br)ccc1N2 (stereo not given)	-6.51% (active)
